Assay results from PubChem BioAssay (NCATS).
Inconclusive results are not listed. Entries that show only a call come without a potency. Active and inactive are the calls of the source. Unless noted, calls follow the shape of the dose curve; as a rule, active = well fitted curve in the direction sought with a large enough effect; inconclusive = small, poorly fitted or top-dose-only effect, or another doubt; inactive = no such curve, though single readings can be large; an effect the other way counts as inactive or inconclusive.

Experiments:
[1] = qHTS for differential inhibitors of proliferation of Plasmodium falciparum line HB3 (AID 1886); details: Potency: Plasmodium falciparum HB3 proliferation inhibition; series mostly up to 28.7 µM;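 also: parasites grown with compound for 72 h before SYBR Green readout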; also: potency is read from the fitted curve at half-maximal effect
[2] = qHTS Assay for Modulators of Human Peripheral Myelin Protein 22 (PMP22) Expression/Activity (AID 1967; active = well fitted curve in the direction sought with a large enough effect in the signal ratio; the % refers to the signal ratio); details: Cell-based PMP22 reporter, dual-color luciferase ratio, mouse Pmp22 promoter in mouse Schwann cells; series mostly up to 115 µM
Procedure, shortened: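 Mouse MSC80 Schwann cells carrying Pmp22 promoter–green click beetle luciferase plus EF-alpha–red luciferase control, dosed 24 h at 37 °C. Dual-filter luminescence, overlap-corrected; %Activity from green/red ratio normalised to untreated cells, concentration-response curves fitted.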

[3] = molecular target: Ferritin light chain (Equus caballus) (UniProt P02791); experiment: qHTS Validation Assay for Identification of Novel General Anesthetics (AID 2323); details: horse apoferritin, anesthetic-site fluorescent probe displacement; series mostly up to 76.9 µM
Procedure, shortened: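 Horse-spleen apoferritin (10 uM) in PBS with 50% saturated 1-aminoanthracene; compounds pin-transferred, 10 min at room temperature. Fluorescence read at 380/535 nm, normalized to free 1-AMA and 1-AMA/apoferritin values; four-parameter Hill fit.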

[4] = molecular target: ATP-dependent DNA helicase Q1 (Homo sapiens) (UniProt P46063); experiment: qHTS Validation Assay for Inhibitors of RecQ-Like Dna Helicase 1 (RECQ1) (AID 2353); details: recombinant RECQ1 helicase DNA unwinding assay; series mostly up to 25.6 µM
Procedure, shortened: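 50 nM RECQ1T1 preincubated 15 min with compound in Tris pH 8.0 buffer with MgCl2, DTT, Tween-20 and 2.5 ug/ml poly(dI-dC); started with 200 nM TAMRA/BHQ-2 forked duplex and 2 mM ATP. Unwinding read as fluorescence (525/598 nm), two reads 2 h apart.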

[5] = Cytometric Cell-Based qHTS for Inhibitors of the mTORC1 Signaling Pathway in MEF (Tsc2-/-, p53-/-) Cells (AID 2660); details: mTORC1 pathway cytometry; series mostly up to 38.3 µM; also: potency is read from the fitted curve at half-maximal effect
Procedure, shortened: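 Immunofluorescence qHTS of rpS6 Ser235/236 phosphorylation: MEFs (Tsc2-/-, p53-/-) treated 24 h, 37 C, in DMEM + 10% FBS. Alexa-488 signal normalized to PI count, referenced to rapamycin (7.5 nM) and DMSO; PI cell number recorded for viability.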

[6] = High Content Imaging Cell-Based qHTS for Inhibitors of the mTORC1 Signaling Pathway in MEF (Tsc2-/-, p53-/-) Cells (AID 2666); details: series mostly up to 38.3 µM;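 also: percent of cells scored positive for phospho-rpS6 Ser235/236 immunostaining by imaging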; also: potency is read from the fitted curve at half-maximal effect
Procedure, shortened: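 Phospho-rpS6 (Ser235/236) immunofluorescence, normalized and scored as % positive cells using rapamycin and DMSO controls, was read in empty-vector Tsc2-/-, p53-/- MEFs after 24 h compound exposure at 37 C; propidium iodide counted cells.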

[7] = High Content Imaging Cell-Based qHTS for Inhibitors of the mTORC1 Signaling Pathway in MEF Cells (AID 2667); details: series mostly up to 38.3 µM; also: potency is read from the fitted curve at half-maximal effect
Procedure, shortened: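 WT MEFs (Tsc2-/-, p53-/- re-expressing Tsc2), in DMEM + 10% FBS, were treated with compound for 24 h at 37 C. Cells were then fixed and stained for phospho-rpS6 Ser235/236 with propidium iodide as cell count. Values are % positive cells, with thresholds set against rapamycin-treated cells.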

[8] = Cytometry Cell-Based qHTS for Inhibitors of the mTORC1 Signaling Pathway in MEF cells (AID 2668); details: mTORC1 pathway readout; series mostly up to 38.3 µM;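 also: Tsc2-/- p53-/- mouse embryonic fibroblasts stably re-expressing wild-type Tsc2; percent cells positive for phospho-rpS6 Ser235/236 relative to propidium iodide stain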
Procedure, shortened: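 MEFs (Tsc2-/-, p53-/- stably expressing WT Tsc2) treated 24 h at 37 degree Celsius, fixed, stained with Alexa-488 anti-phospho-rpS6 Ser235/236 and propidium iodide; Acumen laser scanning. Reported as % positive cells, phospho-S6 normalized to PI.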

[9] = Validation screen for inhibitors of Lassa infection (AID 463096; calls by dose curve); details: Lassa virus infection, cell-based; series mostly up to 46.1 µM
[10] = molecular target: Ubiquitin carboxyl-terminal hydrolase 2 (Homo sapiens) (UniProt O75604); experiment: qHTS Validation Assay for Inhibitors of Ubiquitin-specific Protease USP2a Using CHOP2 as the Reporter (AID 463106); details: USP2a cleavage of CHOP2 reporter, enzymatic; series mostly up to 38.3 µM
Procedure, shortened: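 USP2 core (10 nM final) was preincubated with compound 30 min at RT in pH 8.0 Tris/CaCl2/beta-ME/CHAPS buffer. Ub-CHOP2 and reporter substrate (25 nM final each) were then added, with fluorescence (Ex 485/Em 531) read after 60 min. Data were normalized to NEM full inhibition and fitted to concentration-response curves.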

[11] = molecular target: DNA polymerase III PolC-type (Bacillus subtilis (strain 168)) (UniProt P13267); experiment: qHTS Validation Assay for the Inhibitors of DNA Replication in Gram-Positive Bacteria (AID 485295); details: Gram-positive bacterial DNA replication assay; series mostly up to 57.1 µM; also: potency is read from the fitted curve at half-maximal effect
Procedure, shortened: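 Reconstituted B. subtilis Pol III holoenzyme (PolC, beta clamp, SSB, primase) preincubated with compound, then M13Gori single-stranded circular template with dNTPs/NTPs added; room temperature reaction. Stopped with EDTA/PicoGreen; dsDNA fluorescence read, EDTA as full-inhibition control.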

[12] = molecular target: Tumor susceptibility gene 101 protein (Homo sapiens) (UniProt Q99816); experiment: qHTS Validation Assay for Iinhibitors of HIV-1 Budding by Blocking the Interaction of PTAP/TSG101 (AID 485342; calls by dose curve); details: TSG101-PTAP binding, fluorescence polarization, 4-point titration; series mostly up to 115 µM
Procedure, shortened: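 Tsg101 binding domain (10 uM) with FITC-labeled PTAP peptide (50 nM) in HEPES pH 7.5 buffer, 20 min at r.t. with compounds. Binding measured by fluorescence polarization.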

[13] = qHTS Validation Assay to Find Inhibitors of Chronic Active B-Cell Receptor Signaling (AID 485345; active = well fitted curve in the direction sought with a large enough effect in the main read-out, with a control signal flat, not every such curve was filed as active; also: potency is read from the fitted curve at half-maximal effect); details: ABC-DLBCL cells, chronic BCR signaling reporter, CBG luciferase; series mostly up to 46.1 µM
Procedure, shortened: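 TMD8 ABC-DLBCL cells stably carrying doxycycline-inducible IkappaBalpha–green luciferase fusion plus unfused red luciferase; compounds 46 uM to 3 nM, 4 h at 37C with doxycycline. Corrected green/red luminescence ratio normalized to 10 uM MG-132 and basal cell wells; curves fitted.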

[14] = molecular target: Beta-2 adrenergic receptor (Homo sapiens) (UniProt P07550); experiment: qHTS validation assay of beta-arrestin-biased ligands of beta2-adrenergic receptor (AID 485366); details: cell-based beta-arrestin recruitment to ADRB2, qHTS; series mostly up to 46.1 µM
Procedure, shortened: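 Arrestin-recruitment (Tango) reporter: ligand-bound beta2-AR recruits beta-arrestin, releasing tTA, which upregulates luciferase. Titrations of up to 46 microM incubated 18 hr at 37 degrees C before luminescent readout.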

[15] = molecular target: ATP-dependent 6-phosphofructokinase (Trypanosoma brucei brucei) (UniProt O15648); experiment: qHTS Validation Assay to Find Inhibitors of T. brucei phosphofructokinase (AID 485368); also: potency is read from the fitted curve at half-maximal effect; details: T. brucei PFK enzyme assay, qHTS 7-point titration; series mostly up to 57.5 µM
Procedure, shortened: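 Steps: substrate mix (0.5 mM F6P, 0.1 mM ATP, MgCl2, TEA pH 8.0); compound; 1.25 nM T. brucei PFK; 45 min RT; ATP depletion 10 min; ADP-to-ATP detection 10 min; luminescence read; curve fitting and classification.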

[16] = Validation screen for small molecules that induce DNA re-replication in MCF 10A normal breast cells (AID 463097); details: MCF 10A cells, DNA re-replication phenotype imaging; series mostly up to 46.1 µM; also: nearly all actives have a fitted effect of over 60% in size
Procedure, shortened: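 MCF 10A cells exposed to compound 48 hr at 37 C, 5% CO2, then Hoechst-stained 40 min. Laser-scanning imaging of nuclear DNA content (405 nm ex, 500-530 nm em); re-replication scored as rise in nuclei with elevated fluorescence intensity.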

ATP-dependent DNA helicase Q1 (Homo sapiens), sequence (P46063 whole entry, looked up): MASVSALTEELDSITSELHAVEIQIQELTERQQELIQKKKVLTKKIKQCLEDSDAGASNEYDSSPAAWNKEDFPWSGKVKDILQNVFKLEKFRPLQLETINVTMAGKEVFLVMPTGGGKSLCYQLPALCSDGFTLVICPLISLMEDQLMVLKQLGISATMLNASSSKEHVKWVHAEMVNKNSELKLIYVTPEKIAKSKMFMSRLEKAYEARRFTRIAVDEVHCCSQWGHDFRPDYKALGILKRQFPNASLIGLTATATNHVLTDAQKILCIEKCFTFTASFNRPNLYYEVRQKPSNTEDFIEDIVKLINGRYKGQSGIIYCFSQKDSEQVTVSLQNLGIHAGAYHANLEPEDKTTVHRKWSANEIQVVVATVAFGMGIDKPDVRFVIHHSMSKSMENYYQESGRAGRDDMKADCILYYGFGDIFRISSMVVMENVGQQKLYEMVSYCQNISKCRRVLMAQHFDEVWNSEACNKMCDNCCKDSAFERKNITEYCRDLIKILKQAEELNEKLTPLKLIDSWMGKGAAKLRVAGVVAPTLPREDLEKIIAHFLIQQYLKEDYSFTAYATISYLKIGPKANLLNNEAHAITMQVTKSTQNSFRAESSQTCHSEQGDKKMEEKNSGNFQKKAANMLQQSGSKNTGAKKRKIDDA
ATP-dependent 6-phosphofructokinase (Trypanosoma brucei brucei), sequence (O15648 whole entry, looked up): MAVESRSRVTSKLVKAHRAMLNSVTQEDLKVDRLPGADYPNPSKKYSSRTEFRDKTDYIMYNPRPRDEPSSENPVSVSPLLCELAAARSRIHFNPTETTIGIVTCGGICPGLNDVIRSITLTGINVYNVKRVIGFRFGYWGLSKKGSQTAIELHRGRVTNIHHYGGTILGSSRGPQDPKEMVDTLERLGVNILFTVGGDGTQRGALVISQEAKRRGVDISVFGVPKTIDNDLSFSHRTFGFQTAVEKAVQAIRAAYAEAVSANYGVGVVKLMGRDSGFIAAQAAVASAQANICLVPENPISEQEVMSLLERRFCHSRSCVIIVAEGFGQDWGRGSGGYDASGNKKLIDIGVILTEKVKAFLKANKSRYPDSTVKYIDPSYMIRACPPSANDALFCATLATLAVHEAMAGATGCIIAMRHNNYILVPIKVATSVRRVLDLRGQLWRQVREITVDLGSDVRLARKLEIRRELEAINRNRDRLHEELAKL
Beta-2 adrenergic receptor (Homo sapiens), sequence (P07550 whole entry, looked up): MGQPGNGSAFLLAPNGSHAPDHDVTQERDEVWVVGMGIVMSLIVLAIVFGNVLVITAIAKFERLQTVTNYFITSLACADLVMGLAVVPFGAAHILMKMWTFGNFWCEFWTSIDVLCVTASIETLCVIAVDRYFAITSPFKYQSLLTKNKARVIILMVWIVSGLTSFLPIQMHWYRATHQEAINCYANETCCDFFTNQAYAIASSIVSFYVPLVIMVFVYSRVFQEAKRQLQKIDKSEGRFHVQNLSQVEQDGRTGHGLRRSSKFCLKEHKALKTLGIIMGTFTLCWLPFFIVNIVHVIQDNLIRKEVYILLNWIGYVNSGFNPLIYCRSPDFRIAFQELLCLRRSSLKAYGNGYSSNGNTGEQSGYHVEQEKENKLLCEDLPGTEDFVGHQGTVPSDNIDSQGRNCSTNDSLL
DNA polymerase III PolC-type (Bacillus subtilis (strain 168)), sequence (P13267 whole entry, looked up): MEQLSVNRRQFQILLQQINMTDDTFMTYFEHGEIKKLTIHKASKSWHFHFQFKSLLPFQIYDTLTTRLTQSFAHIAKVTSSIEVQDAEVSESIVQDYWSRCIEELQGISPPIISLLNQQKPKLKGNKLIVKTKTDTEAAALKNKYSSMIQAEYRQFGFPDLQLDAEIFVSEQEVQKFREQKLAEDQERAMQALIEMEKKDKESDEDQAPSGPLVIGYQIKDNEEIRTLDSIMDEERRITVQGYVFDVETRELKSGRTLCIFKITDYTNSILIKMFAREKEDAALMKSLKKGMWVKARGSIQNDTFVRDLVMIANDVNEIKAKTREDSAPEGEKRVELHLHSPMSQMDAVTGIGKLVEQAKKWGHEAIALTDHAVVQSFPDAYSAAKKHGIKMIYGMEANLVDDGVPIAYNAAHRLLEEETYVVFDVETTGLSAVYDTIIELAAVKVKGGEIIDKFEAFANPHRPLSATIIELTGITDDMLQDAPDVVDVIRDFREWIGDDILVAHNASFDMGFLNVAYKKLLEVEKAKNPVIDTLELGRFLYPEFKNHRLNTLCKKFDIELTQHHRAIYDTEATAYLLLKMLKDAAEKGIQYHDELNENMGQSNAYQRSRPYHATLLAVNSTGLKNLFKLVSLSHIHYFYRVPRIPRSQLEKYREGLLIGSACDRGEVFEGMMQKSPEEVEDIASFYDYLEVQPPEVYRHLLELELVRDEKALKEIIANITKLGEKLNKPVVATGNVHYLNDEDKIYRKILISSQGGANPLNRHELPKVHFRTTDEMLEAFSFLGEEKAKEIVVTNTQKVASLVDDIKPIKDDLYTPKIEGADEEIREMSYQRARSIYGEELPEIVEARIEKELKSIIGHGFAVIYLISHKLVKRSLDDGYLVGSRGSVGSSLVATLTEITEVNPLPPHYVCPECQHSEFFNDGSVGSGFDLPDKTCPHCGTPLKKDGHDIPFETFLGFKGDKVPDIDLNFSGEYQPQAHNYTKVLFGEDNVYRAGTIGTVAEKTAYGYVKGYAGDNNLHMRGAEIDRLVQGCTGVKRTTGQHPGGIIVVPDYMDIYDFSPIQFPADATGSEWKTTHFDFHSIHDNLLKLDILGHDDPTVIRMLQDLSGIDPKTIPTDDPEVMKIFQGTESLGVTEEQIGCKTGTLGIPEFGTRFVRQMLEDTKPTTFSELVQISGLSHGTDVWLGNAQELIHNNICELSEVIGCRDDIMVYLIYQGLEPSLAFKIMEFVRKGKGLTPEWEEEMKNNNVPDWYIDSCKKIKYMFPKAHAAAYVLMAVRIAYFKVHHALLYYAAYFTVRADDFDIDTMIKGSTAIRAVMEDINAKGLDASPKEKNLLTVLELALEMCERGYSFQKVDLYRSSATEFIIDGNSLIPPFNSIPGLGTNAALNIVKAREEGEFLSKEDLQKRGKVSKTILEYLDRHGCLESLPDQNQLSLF
Ferritin light chain (Equus caballus), sequence (P02791 2-175 limits assumed): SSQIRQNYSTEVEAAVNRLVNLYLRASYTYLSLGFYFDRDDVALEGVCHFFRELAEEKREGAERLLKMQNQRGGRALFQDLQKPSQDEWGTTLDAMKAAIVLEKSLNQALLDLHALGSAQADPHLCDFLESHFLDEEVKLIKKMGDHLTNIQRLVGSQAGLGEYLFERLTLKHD
Tumor susceptibility gene 101 protein (Homo sapiens), sequence (Q99816 whole entry, looked up, the tested form may be a part): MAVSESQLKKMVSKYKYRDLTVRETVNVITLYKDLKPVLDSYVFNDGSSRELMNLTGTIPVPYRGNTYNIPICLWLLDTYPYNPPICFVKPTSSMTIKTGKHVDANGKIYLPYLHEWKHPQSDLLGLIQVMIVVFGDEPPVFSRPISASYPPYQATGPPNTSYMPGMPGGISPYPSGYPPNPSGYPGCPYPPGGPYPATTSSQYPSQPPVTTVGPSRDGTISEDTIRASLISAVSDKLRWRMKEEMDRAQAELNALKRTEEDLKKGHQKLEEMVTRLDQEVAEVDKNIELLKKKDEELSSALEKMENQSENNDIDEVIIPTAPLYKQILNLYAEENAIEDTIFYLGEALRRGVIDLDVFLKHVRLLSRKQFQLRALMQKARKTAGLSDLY
Ubiquitin carboxyl-terminal hydrolase 2 (Homo sapiens), sequence (O75604 whole entry, looked up): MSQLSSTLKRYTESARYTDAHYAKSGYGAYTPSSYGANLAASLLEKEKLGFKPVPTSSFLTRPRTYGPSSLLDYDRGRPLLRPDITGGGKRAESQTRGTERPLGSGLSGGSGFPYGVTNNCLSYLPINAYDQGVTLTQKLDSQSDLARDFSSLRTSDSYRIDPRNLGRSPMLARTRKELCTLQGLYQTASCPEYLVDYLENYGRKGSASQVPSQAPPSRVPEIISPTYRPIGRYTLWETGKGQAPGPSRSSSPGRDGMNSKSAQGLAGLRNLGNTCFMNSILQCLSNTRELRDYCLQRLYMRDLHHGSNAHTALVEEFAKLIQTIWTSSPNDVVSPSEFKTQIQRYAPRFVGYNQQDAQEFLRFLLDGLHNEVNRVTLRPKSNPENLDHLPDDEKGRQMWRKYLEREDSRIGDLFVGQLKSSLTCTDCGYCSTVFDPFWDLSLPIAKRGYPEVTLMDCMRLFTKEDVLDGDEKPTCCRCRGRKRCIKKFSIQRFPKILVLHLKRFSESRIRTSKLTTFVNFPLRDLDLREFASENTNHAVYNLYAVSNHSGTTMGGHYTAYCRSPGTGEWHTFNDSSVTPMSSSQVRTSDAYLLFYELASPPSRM

SMILES | Potency [1] | outcome [2] | outcome [3] | Potency [4] | Potency [5] | Potency [6] | Potency [7] | Potency [8] | Potency [9] | Potency [10] | Potency [11] | outcome [12] | Potency [13] | outcome [14] | Potency [15] | Potency [16]
NCCc1ccc(S(=O)(=O)F)cc1 | inactive | inactive | inactive | inactive | inactive | inactive | inactive | inactive | inactive | inactive | inactive | inactive | inactive | inactive | inactive | 
N[C@@]1(C(=O)O)CC[C@@H](C(=O)O)C1 | inactive | inactive | inactive | inactive |  | inactive | inactive | inactive | inactive | inactive | inactive | inactive | inactive | inactive |  | inactive
CC12NC(Cc3ccccc31)c1ccccc12 (configuration not stated) | inactive | inactive | inactive | inactive | inactive | inactive | inactive | inactive | inactive | inactive | inactive | inactive | inactive | inactive |  | inactive
Nc1ccc(CCN2CCN(c3cccc(C(F)(F)F)c3)CC2)cc1 | inactive |  | inactive | inactive | inactive | inactive |  |  | inactive | inactive | inactive | inactive | inactive | inactive | inactive | 
NCC(O)c1cc(O)c(O)cc1F (configuration not stated) | inactive |  | inactive | inactive | inactive | inactive |  | inactive | inactive | inactive | inactive | inactive | inactive | inactive | 4.78 µM (active) | inactive
OCc1cnc[nH]1 | 10 µM (active) |  | inactive | inactive | inactive | inactive |  | inactive | inactive | inactive | inactive | inactive | inactive | inactive |  | 
O=C(O)c1cc[c]([Hg][Cl])cc1 | 5.01 µM (active) |  | inactive | inactive | inactive | inactive |  | inactive | inactive | inactive | 4.74 µM (active) | inactive |  | inactive | 0.269 µM (active) | inactive
CCCn1c(C)c(C(=O)c2ccc3ccccc3c2)c2ccccc21 | 12.6 µM (active) |  | inactive | inactive | inactive | inactive | inactive |  | inactive | inactive | inactive | inactive |  | inactive |  | 
NCCCP(=O)(O)O | inactive |  | inactive | inactive | inactive | inactive | inactive | inactive | inactive | inactive | inactive | inactive | inactive | inactive | inactive | inactive
C[N+](C)(C)CC#CCN1CCCC1=O | inactive |  | inactive | inactive | inactive | inactive | inactive | inactive | inactive | inactive | inactive | inactive | inactive | inactive | inactive | inactive
COc1ccc2[nH]cc(CCN)c2c1 | inactive |  | inactive | inactive | inactive | inactive | inactive | inactive | inactive | inactive | inactive | inactive | inactive | inactive |  | inactive
COc1ccc(OC)c(C(O)C(C)N)c1 (configuration not stated) | inactive |  | inactive | inactive | inactive | inactive |  | inactive | inactive | inactive | inactive | inactive | inactive | inactive |  | inactive
CN(C(=O)Cc1ccc(Cl)c(Cl)c1)C(CN1CCCC1)c1cccc(OCC(=O)O)c1 (configuration not stated) | inactive |  | inactive | inactive | inactive | inactive |  | inactive | inactive | inactive | inactive | inactive | inactive | inactive | inactive | 
COc1ccc2c(c1)[C@@]13CCCC[C@H]1[C@@H](C2)NCC3 | 11.2 µM (active) |  | inactive | inactive | inactive | inactive | inactive | inactive |  | inactive | inactive | inactive |  | inactive | inactive | 
C[C@]12Cc3cn4c(nc3C=C1CCC1C2CC[C@@]2(C)[C@H]1CC[C@@]2(O)C#N)nc1ccccc14 (some centres not stated) | 5.62 µM (active) |  | inactive | inactive | inactive | inactive |  | inactive | inactive | inactive | inactive | inactive | 13 µM (active) | inactive |  | 
CC1(C(=O)O)C2CCC(O2)C1(C)C(=O)O (configuration not stated) | 2.24 µM (active) |  | inactive | inactive | 13.1 µM (active) | 18.5 µM (active) | 3.69 µM (active) |  |  | inactive | inactive | inactive |  | inactive | inactive | 
CCCN(CCC)CCc1c[nH]c2ccc(C(N)=O)cc12 | inactive |  | inactive | inactive | inactive | inactive | inactive | inactive |  | inactive | inactive | inactive | inactive | inactive | inactive | inactive
O=[N+]([O-])c1cc(O)c(O)c([N+](=O)[O-])c1 | inactive |  | inactive | inactive | inactive | inactive | inactive | inactive |  | inactive | inactive | inactive | inactive | inactive |  | inactive
NC(N)=NOCC[C@H](N)C(=O)O | inactive |  | inactive | inactive | inactive | inactive |  | inactive | inactive | inactive | inactive | inactive | inactive | inactive | inactive | inactive
